# Article PMC11006913
# Numbering of substitutions follows the chain as printed.
# Experiments:
# Experiment in all cases: PBM; 200 nM protein, PBS
# Details in all cases: dsDNA, one strand shown
# [1] = molecular target: T1, VENTX (Homo sapiens, UniProt O95231 78-163, R121Q)
# T1 sequence: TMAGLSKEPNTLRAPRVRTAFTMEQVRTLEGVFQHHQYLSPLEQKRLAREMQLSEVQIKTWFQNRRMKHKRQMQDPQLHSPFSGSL
# [2] = molecular target: HOXC9 (Homo sapiens, UniProt P31274 178-260, K195R)
# [3] = molecular target: T2, VENTX (Homo sapiens, UniProt O95231 78-163)
# T2 sequence: T1 sequence with Q44R
# [4] = molecular target: T3, VENTX (Homo sapiens, UniProt O95231 78-163, Y115F)
# T3 sequence: T1 sequence with Y38F, Q44R
# [5] = molecular target: HOXB6 (Homo sapiens, UniProt P17509 132-218, K202E)
# HOXB6 (Homo sapiens, UniProt P17509 132-218, K202E), sequence (P17509 132-218 K202E): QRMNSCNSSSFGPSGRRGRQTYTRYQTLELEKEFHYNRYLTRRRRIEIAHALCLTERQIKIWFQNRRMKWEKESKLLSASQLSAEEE
# [6] = molecular target: HOXA2 (Homo sapiens, UniProt O43364 129-215, R185T)
# HOXA2 (Homo sapiens, UniProt O43364 129-215, R185T), sequence (O43364 129-215 R185T): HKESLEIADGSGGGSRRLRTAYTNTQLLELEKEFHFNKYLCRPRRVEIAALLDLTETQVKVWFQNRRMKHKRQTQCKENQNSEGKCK
# [7] = molecular target: HOXC9 (Homo sapiens, UniProt P31274 178-260)
# HOXC9 (Homo sapiens, UniProt P31274 178-260), sequence (P31274 178-260): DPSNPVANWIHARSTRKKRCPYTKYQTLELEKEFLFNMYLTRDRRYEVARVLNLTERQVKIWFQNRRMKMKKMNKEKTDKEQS
# [8] = molecular target: HOXC9 (Homo sapiens, UniProt P31274 178-260, R193K)
# HOXC9 (Homo sapiens, UniProt P31274 178-260, R193K), sequence (P31274 178-260 R193K): as the sequence (P31274 178-260) above, with R16K counted along it
# [9] = molecular target: HOXA2 (Homo sapiens, UniProt O43364 129-215, R185K)
# HOXA2 (Homo sapiens, UniProt O43364 129-215, R185K), sequence (O43364 129-215 R185K): as the sequence (O43364 129-215 R185T) above, with T57K counted along it
# [10] = molecular target: VAX1 (Homo sapiens, UniProt Q5SQQ9 86-172)
# VAX1 (Homo sapiens, UniProt Q5SQQ9 86-172), sequence (Q5SQQ9 86-172): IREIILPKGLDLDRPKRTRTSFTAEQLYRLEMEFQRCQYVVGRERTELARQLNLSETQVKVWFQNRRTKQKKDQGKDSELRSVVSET
# [11] = molecular target: HOXC9 (Homo sapiens, UniProt P31274 178-260, R222W)
# HOXC9 (Homo sapiens, UniProt P31274 178-260, R222W), sequence (P31274 178-260 R222W): as the sequence (P31274 178-260) above, with R45W counted along it
# [12] = molecular target: VAX1 (Homo sapiens, UniProt Q5SQQ9 86-172, T142I)
# VAX1 (Homo sapiens, UniProt Q5SQQ9 86-172, T142I), sequence (Q5SQQ9 86-172 T142I): as the sequence (Q5SQQ9 86-172) above, with T57I counted along it
# [13] = molecular target: HOXA2 (Homo sapiens, UniProt O43364 129-215, Y150S)
# HOXA2 (Homo sapiens, UniProt O43364 129-215, Y150S), sequence (O43364 129-215 Y150S): as the sequence (O43364 129-215 R185T) above, with Y22S, T57R counted along it
# [14] = molecular target: HOXA2 (Homo sapiens, UniProt O43364 129-215)
# HOXA2 (Homo sapiens, UniProt O43364 129-215), sequence (O43364 129-215): as the sequence (O43364 129-215 R185T) above, with T57R counted along it
# [15] = molecular target: VAX1 (Homo sapiens, UniProt Q5SQQ9 86-172, K157R)
# VAX1 (Homo sapiens, UniProt Q5SQQ9 86-172, K157R), sequence (Q5SQQ9 86-172 K157R): as the sequence (Q5SQQ9 86-172) above, with K72R counted along it
# [16] = molecular target: HOXB6 (Homo sapiens, UniProt P17509 132-218)
# HOXB6 (Homo sapiens, UniProt P17509 132-218), sequence (P17509 132-218): as the sequence (P17509 132-218 K202E) above, with E71K counted along it
# [17] = molecular target: HOXD13 (Homo sapiens, UniProt P35453 263-343, T313R)
# HOXD13 (Homo sapiens, UniProt P35453 263-343, T313R), sequence (P35453 263-343 T313R): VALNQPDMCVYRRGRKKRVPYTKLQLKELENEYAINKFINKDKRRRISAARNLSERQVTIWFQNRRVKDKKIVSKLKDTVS
# [18] = molecular target: HOXD13 (Homo sapiens, UniProt P35453 263-343)
# HOXD13 (Homo sapiens, UniProt P35453 263-343), sequence (P35453 263-343): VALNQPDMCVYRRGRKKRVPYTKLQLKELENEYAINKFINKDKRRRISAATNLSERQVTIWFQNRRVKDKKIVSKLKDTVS
# [19] = molecular target: HOXD13 (Homo sapiens, UniProt P35453 263-343, T313A)
# HOXD13 (Homo sapiens, UniProt P35453 263-343, T313A), sequence (P35453 263-343 T313A): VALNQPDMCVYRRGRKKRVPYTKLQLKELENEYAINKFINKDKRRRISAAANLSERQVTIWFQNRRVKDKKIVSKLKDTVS
# [20] = molecular target: HOXB9 (Homo sapiens, UniProt P17482 171-250, T197M)
# HOXB9 (Homo sapiens, UniProt P17482 171-250, T197M), sequence (P17482 171-250 T197M): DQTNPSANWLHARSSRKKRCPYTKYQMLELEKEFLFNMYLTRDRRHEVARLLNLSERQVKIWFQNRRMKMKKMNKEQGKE
# [21] = molecular target: ALX4 (Homo sapiens, UniProt Q9H161 200-286)
# ALX4 (Homo sapiens, UniProt Q9H161 200-286), sequence (Q9H161 200-286): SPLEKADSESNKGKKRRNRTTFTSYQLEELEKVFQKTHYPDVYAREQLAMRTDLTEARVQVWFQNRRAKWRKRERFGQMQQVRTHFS
# [22] = molecular target: ALX4 (Homo sapiens, UniProt Q9H161 200-286, Q225E)
# ALX4 (Homo sapiens, UniProt Q9H161 200-286, Q225E), sequence (Q9H161 200-286 Q225E): as the sequence (Q9H161 200-286) above, with Q26E counted along it
# [23] = molecular target: HOXB9 (Homo sapiens, UniProt P17482 171-250)
# HOXB9 (Homo sapiens, UniProt P17482 171-250), sequence (P17482 171-250): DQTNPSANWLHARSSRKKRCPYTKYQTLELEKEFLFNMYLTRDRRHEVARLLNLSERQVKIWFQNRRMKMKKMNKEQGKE
# [24] = molecular target: HOXB9 (Homo sapiens, UniProt P17482 171-250, R186Q)
# HOXB9 (Homo sapiens, UniProt P17482 171-250, R186Q), sequence (P17482 171-250 R186Q): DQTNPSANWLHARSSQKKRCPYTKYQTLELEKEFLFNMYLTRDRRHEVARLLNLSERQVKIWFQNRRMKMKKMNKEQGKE
# [25] = molecular target: PITX2 (Homo sapiens, UniProt Q99697 72-157)
# [26] = molecular target: HOXA4 (Homo sapiens, UniProt Q00056 201-287, W262R)
# HOXA4 (Homo sapiens, UniProt Q00056 201-287, W262R), sequence (Q00056 201-287 W262R): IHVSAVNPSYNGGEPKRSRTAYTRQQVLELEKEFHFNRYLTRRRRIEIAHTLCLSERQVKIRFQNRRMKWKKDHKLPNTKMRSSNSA
# [27] = molecular target: HOXA4 (Homo sapiens, UniProt Q00056 201-287, R217L)
# HOXA4 (Homo sapiens, UniProt Q00056 201-287, R217L), sequence (Q00056 201-287 R217L): as the sequence (Q00056 201-287 W262R) above, with R17L, R62W counted along it
# [28] = molecular target: T4, NKX2-6 (Homo sapiens, UniProt A6NCS4 118-204, R150C)
# T4 sequence: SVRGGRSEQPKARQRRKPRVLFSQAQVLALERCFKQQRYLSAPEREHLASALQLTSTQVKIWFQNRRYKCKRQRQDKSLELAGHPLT
# [29] = molecular target: MSX2 (Homo sapiens, UniProt P35548 130-214, R199I)
# MSX2 (Homo sapiens, UniProt P35548 130-214, R199I), sequence (P35548 130-214 R199I): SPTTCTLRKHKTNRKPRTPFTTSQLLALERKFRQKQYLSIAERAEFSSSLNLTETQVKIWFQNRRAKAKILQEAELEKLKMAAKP
# [30] = molecular target: HOXA4 (Homo sapiens, UniProt Q00056 201-287)
# HOXA4 (Homo sapiens, UniProt Q00056 201-287), sequence (Q00056 201-287): as the sequence (Q00056 201-287 W262R) above, with R62W counted along it
# [31] = molecular target: MSX2 (Homo sapiens, UniProt P35548 130-214)
# MSX2 (Homo sapiens, UniProt P35548 130-214), sequence (P35548 130-214): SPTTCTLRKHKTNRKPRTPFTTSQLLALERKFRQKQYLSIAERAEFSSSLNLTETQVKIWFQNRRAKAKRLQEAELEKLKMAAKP
# [32] = molecular target: PROP1 (Homo sapiens, UniProt O75360 56-141)
# PROP1 (Homo sapiens, UniProt O75360 56-141), sequence (O75360 56-141): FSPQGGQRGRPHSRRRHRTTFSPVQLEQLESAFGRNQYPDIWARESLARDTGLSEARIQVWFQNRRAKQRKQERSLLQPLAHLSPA
# [33] = molecular target: PROP1 (Homo sapiens, UniProt O75360 56-141, R99H)
# PROP1 (Homo sapiens, UniProt O75360 56-141, R99H), sequence (O75360 56-141 R99H): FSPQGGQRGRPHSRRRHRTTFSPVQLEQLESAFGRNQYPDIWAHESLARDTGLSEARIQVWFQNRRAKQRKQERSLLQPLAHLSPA
# [34] = molecular target: PROP1 (Homo sapiens, UniProt O75360 56-141, F88S)
# PROP1 (Homo sapiens, UniProt O75360 56-141, F88S), sequence (O75360 56-141 F88S): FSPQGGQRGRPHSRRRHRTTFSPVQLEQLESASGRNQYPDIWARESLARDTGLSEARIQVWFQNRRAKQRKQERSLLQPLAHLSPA
# [35] = molecular target: MSX2 (Homo sapiens, UniProt P35548 130-214, F161Y)
# MSX2 (Homo sapiens, UniProt P35548 130-214, F161Y), sequence (P35548 130-214 F161Y): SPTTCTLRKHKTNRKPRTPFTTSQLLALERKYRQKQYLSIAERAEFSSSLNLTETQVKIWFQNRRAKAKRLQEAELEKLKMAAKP
# [36] = molecular target: HOXA4 (Homo sapiens, UniProt Q00056 201-287, W262F)
# HOXA4 (Homo sapiens, UniProt Q00056 201-287, W262F), sequence (Q00056 201-287 W262F): as the sequence (Q00056 201-287 W262R) above, with R62F counted along it
# HOXC9 (Homo sapiens, UniProt P31274 178-260, K195R), sequence (P31274 178-260 K195R): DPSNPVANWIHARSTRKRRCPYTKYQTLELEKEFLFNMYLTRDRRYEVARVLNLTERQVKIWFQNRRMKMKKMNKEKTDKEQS
sequence,measurement,setting,value
CCCCTCGG,binding signal,[1],"8.03 upbm affinity estimate (log intensity, higher = more binding, comparable within an allelic series)"
same,binding signal,[2],"9.54 upbm affinity estimate (log intensity, higher = more binding, comparable within an allelic series)"
same,binding signal,[3],"7.93 upbm affinity estimate (log intensity, higher = more binding, comparable within an allelic series)"
same,binding signal,[4],"8.04 upbm affinity estimate (log intensity, higher = more binding, comparable within an allelic series)"
same,binding signal,[5],"8.78 upbm affinity estimate (log intensity, higher = more binding, comparable within an allelic series)"
same,binding signal,[6],"7.19 upbm affinity estimate (log intensity, higher = more binding, comparable within an allelic series)"
same,binding signal,[7],"9.64 upbm affinity estimate (log intensity, higher = more binding, comparable within an allelic series)"
same,binding signal,[8],"9.54 upbm affinity estimate (log intensity, higher = more binding, comparable within an allelic series)"
same,binding signal,[9],"10.3 upbm affinity estimate (log intensity, higher = more binding, comparable within an allelic series)"
same,binding signal,[10],"7.12 upbm affinity estimate (log intensity, higher = more binding, comparable within an allelic series)"
same,binding signal,[11],"9.5 upbm affinity estimate (log intensity, higher = more binding, comparable within an allelic series)"
same,binding signal,[12],"7.07 upbm affinity estimate (log intensity, higher = more binding, comparable within an allelic series)"
same,binding signal,[13],"10.4 upbm affinity estimate (log intensity, higher = more binding, comparable within an allelic series)"
same,binding signal,[14],"7.11 upbm affinity estimate (log intensity, higher = more binding, comparable within an allelic series)"
same,binding signal,[15],"7.1 upbm affinity estimate (log intensity, higher = more binding, comparable within an allelic series)"
same,binding signal,[16],"8.89 upbm affinity estimate (log intensity, higher = more binding, comparable within an allelic series)"
CTGGGACC,binding signal,[1],"8.08 upbm affinity estimate (log intensity, higher = more binding, comparable within an allelic series)"
same,binding signal,[2],"9.45 upbm affinity estimate (log intensity, higher = more binding, comparable within an allelic series)"
same,binding signal,[3],"8.05 upbm affinity estimate (log intensity, higher = more binding, comparable within an allelic series)"
same,binding signal,[4],"8.06 upbm affinity estimate (log intensity, higher = more binding, comparable within an allelic series)"
same,binding signal,[7],"9.59 upbm affinity estimate (log intensity, higher = more binding, comparable within an allelic series)"
same,binding signal,[8],"9.43 upbm affinity estimate (log intensity, higher = more binding, comparable within an allelic series)"
same,binding signal,[11],"9.65 upbm affinity estimate (log intensity, higher = more binding, comparable within an allelic series)"
CCCCTCCC,binding signal,[1],"8.02 upbm affinity estimate (log intensity, higher = more binding, comparable within an allelic series)"
same,binding signal,[2],"9.65 upbm affinity estimate (log intensity, higher = more binding, comparable within an allelic series)"
same,binding signal,[3],"7.87 upbm affinity estimate (log intensity, higher = more binding, comparable within an allelic series)"
same,binding signal,[4],"8.02 upbm affinity estimate (log intensity, higher = more binding, comparable within an allelic series)"
same,binding signal,[7],"9.76 upbm affinity estimate (log intensity, higher = more binding, comparable within an allelic series)"
same,binding signal,[17],"9.44 upbm affinity estimate (log intensity, higher = more binding, comparable within an allelic series)"
same,binding signal,[8],"9.62 upbm affinity estimate (log intensity, higher = more binding, comparable within an allelic series)"
same,binding signal,[18],"9.54 upbm affinity estimate (log intensity, higher = more binding, comparable within an allelic series)"
same,binding signal,[19],"9.62 upbm affinity estimate (log intensity, higher = more binding, comparable within an allelic series)"
same,binding signal,[11],"9.53 upbm affinity estimate (log intensity, higher = more binding, comparable within an allelic series)"
CACGGGGG,binding signal,[1],"7.84 upbm affinity estimate (log intensity, higher = more binding, comparable within an allelic series)"
same,binding signal,[20],"8.4 upbm affinity estimate (log intensity, higher = more binding, comparable within an allelic series)"
same,binding signal,[3],"7.81 upbm affinity estimate (log intensity, higher = more binding, comparable within an allelic series)"
same,binding signal,[21],"7.67 upbm affinity estimate (log intensity, higher = more binding, comparable within an allelic series)"
same,binding signal,[4],"7.86 upbm affinity estimate (log intensity, higher = more binding, comparable within an allelic series)"
same,binding signal,[22],"7.96 upbm affinity estimate (log intensity, higher = more binding, comparable within an allelic series)"
same,binding signal,[6],"7.01 upbm affinity estimate (log intensity, higher = more binding, comparable within an allelic series)"
same,binding signal,[23],"8.3 upbm affinity estimate (log intensity, higher = more binding, comparable within an allelic series)"
same,binding signal,[9],"10.1 upbm affinity estimate (log intensity, higher = more binding, comparable within an allelic series)"
same,binding signal,[10],"7.17 upbm affinity estimate (log intensity, higher = more binding, comparable within an allelic series)"
same,binding signal,[24],"8.26 upbm affinity estimate (log intensity, higher = more binding, comparable within an allelic series)"
same,binding signal,[12],"7.14 upbm affinity estimate (log intensity, higher = more binding, comparable within an allelic series)"
same,binding signal,[13],"10.4 upbm affinity estimate (log intensity, higher = more binding, comparable within an allelic series)"
same,binding signal,[14],"7.04 upbm affinity estimate (log intensity, higher = more binding, comparable within an allelic series)"
same,binding signal,[15],"7.08 upbm affinity estimate (log intensity, higher = more binding, comparable within an allelic series)"
CGGGCACG,binding signal,[1],"7.97 upbm affinity estimate (log intensity, higher = more binding, comparable within an allelic series)"
same,binding signal,[2],"9.61 upbm affinity estimate (log intensity, higher = more binding, comparable within an allelic series)"
same,binding signal,[3],"7.98 upbm affinity estimate (log intensity, higher = more binding, comparable within an allelic series)"
same,binding signal,[4],"8.07 upbm affinity estimate (log intensity, higher = more binding, comparable within an allelic series)"
same,binding signal,[7],"9.57 upbm affinity estimate (log intensity, higher = more binding, comparable within an allelic series)"
same,binding signal,[25],"8.22 upbm affinity estimate (log intensity, higher = more binding, comparable within an allelic series)"
same,binding signal,[8],"9.49 upbm affinity estimate (log intensity, higher = more binding, comparable within an allelic series)"
same,binding signal,[11],"9.66 upbm affinity estimate (log intensity, higher = more binding, comparable within an allelic series)"
CCCCATGC,binding signal,[1],"8.07 upbm affinity estimate (log intensity, higher = more binding, comparable within an allelic series)"
same,binding signal,[2],"9.5 upbm affinity estimate (log intensity, higher = more binding, comparable within an allelic series)"
same,binding signal,[3],"8.26 upbm affinity estimate (log intensity, higher = more binding, comparable within an allelic series)"
same,binding signal,[4],"8.2 upbm affinity estimate (log intensity, higher = more binding, comparable within an allelic series)"
same,binding signal,[7],"9.6 upbm affinity estimate (log intensity, higher = more binding, comparable within an allelic series)"
same,binding signal,[8],"9.46 upbm affinity estimate (log intensity, higher = more binding, comparable within an allelic series)"
same,binding signal,[11],"9.63 upbm affinity estimate (log intensity, higher = more binding, comparable within an allelic series)"
GCCAGGGC,binding signal,[1],"7.76 upbm affinity estimate (log intensity, higher = more binding, comparable within an allelic series)"
same,binding signal,[26],"9.77 upbm affinity estimate (log intensity, higher = more binding, comparable within an allelic series)"
same,binding signal,[3],"7.69 upbm affinity estimate (log intensity, higher = more binding, comparable within an allelic series)"
same,binding signal,[4],"7.85 upbm affinity estimate (log intensity, higher = more binding, comparable within an allelic series)"
same,binding signal,[6],"6.87 upbm affinity estimate (log intensity, higher = more binding, comparable within an allelic series)"
same,binding signal,[27],"9.77 upbm affinity estimate (log intensity, higher = more binding, comparable within an allelic series)"
same,binding signal,[28],"9.13 upbm affinity estimate (log intensity, higher = more binding, comparable within an allelic series)"
same,binding signal,[29],"9.52 upbm affinity estimate (log intensity, higher = more binding, comparable within an allelic series)"
same,binding signal,[9],"10.3 upbm affinity estimate (log intensity, higher = more binding, comparable within an allelic series)"
same,binding signal,[30],"9.7 upbm affinity estimate (log intensity, higher = more binding, comparable within an allelic series)"
same,binding signal,[31],"9.44 upbm affinity estimate (log intensity, higher = more binding, comparable within an allelic series)"
same,binding signal,[32],"6.61 upbm affinity estimate (log intensity, higher = more binding, comparable within an allelic series)"
same,binding signal,[33],"6.73 upbm affinity estimate (log intensity, higher = more binding, comparable within an allelic series)"
same,binding signal,[10],"7.25 upbm affinity estimate (log intensity, higher = more binding, comparable within an allelic series)"
same,binding signal,[34],"6.44 upbm affinity estimate (log intensity, higher = more binding, comparable within an allelic series)"
same,binding signal,[35],"9.44 upbm affinity estimate (log intensity, higher = more binding, comparable within an allelic series)"
same,binding signal,[12],"7.16 upbm affinity estimate (log intensity, higher = more binding, comparable within an allelic series)"
same,binding signal,[13],"10.4 upbm affinity estimate (log intensity, higher = more binding, comparable within an allelic series)"
same,binding signal,[36],"9.81 upbm affinity estimate (log intensity, higher = more binding, comparable within an allelic series)"
same,binding signal,[14],"6.74 upbm affinity estimate (log intensity, higher = more binding, comparable within an allelic series)"
same,binding signal,[15],"7.15 upbm affinity estimate (log intensity, higher = more binding, comparable within an allelic series)"
